Laboratory results: PubChem BioAssay (NCI)
The panel holds about 83,000 compounds, 20% with a hit somewhere; the sample as a whole holds those more often.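 The endpoint reported here, percent growth, reads 100 for growth as untreated, 0 for no net growth and -100 for all cells dead.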 Unmarked numbers belong to inactive results. Calls of active or inactive are those of the source. The calls were made as follows: active = growth percent below 10; inactive = the rest.

How the values were obtained:
Assay in all cases: NCI-60 one-dose screen, 48 h (100 = growth as untreated, 0 = no growth, -100 = all killed)
SK-MEL-2 melanoma = conditions: 10 µM unless noted
EKVX NSCLC = conditions: 10 µM unless noted
SN12C renal = conditions: 10 µM unless noted
UO-31 renal = conditions: 10 µM unless noted
TK-10 renal = conditions: 10 µM unless noted
ACHN renal = conditions: 10 µM unless noted
CAKI-1 renal = conditions: 10 µM unless noted
HL-60(TB) leukemia = conditions: 10 µM unless noted
MOLT-4 leukemia = conditions: 10 µM unless noted
SR leukemia = conditions: 10 µM unless noted
RPMI-8226 leukemia = conditions: 10 µM unless noted
OVCAR-8 ovarian = conditions: 10 µM unless noted
OVCAR-5 ovarian = conditions: 10 µM unless noted
OVCAR-4 ovarian = conditions: 10 µM unless noted
SK-OV-3 ovarian = conditions: 10 µM unless noted
IGROV1 ovarian = conditions: 10 µM unless noted
OVCAR-3 ovarian = conditions: 10 µM unless noted
HS 578T breast = conditions: 10 µM unless noted
A498 renal = conditions: 10 µM
CCRF-CEM leukemia = conditions: 10 µM unless noted

Structure (SMILES) | growth (SK-MEL-2 melanoma) | growth (EKVX NSCLC) [%] | growth (SN12C renal) | growth (UO-31 renal) | growth (TK-10 renal) | growth (ACHN renal) | growth (CAKI-1 renal) [%] | growth (HL-60(TB) leukemia) | growth (MOLT-4 leukemia) | growth (SR leukemia) | growth (RPMI-8226 leukemia) | growth (OVCAR-8 ovarian) | growth (OVCAR-5 ovarian) | growth (OVCAR-4 ovarian) | growth (SK-OV-3 ovarian) | growth (IGROV1 ovarian) | growth (OVCAR-3 ovarian) | growth (HS 578T breast) | growth (A498 renal) | growth (CCRF-CEM leukemia)
CC[C@H](C)[C@H](NC(=O)C12C3C4C1C1C2C3C41NC(C)=O)C(=O)N(C)[C@H](C[C@@H](OC(C)=O)c1nc(C(=O)N[C@@H](Cc2ccccc2)C[C@H](C)C(=O)OC)cs1)C(C)C (stereo not given in full) | 49.2% | 38.6 | 25.6% | 59.8% | 62% | 36.6% | 74.1 | -13.3% (active) | 17.7% | 16.6% | 2.37% (active) | 17% | 47.8% | 38.7% | 48.5% | 31.1% | -33.8% (active) | 18.6% |  | 
COc1ccc2c(c1)c(-c1nc(-c3c[nH]c4ncccc34)cs1)cn2CCCCN1CCCCC1 | -53.2% (active) | 49.4 | -75.2% (active) | -87.6% (active) | -16.6% (active) | -92.2% (active) |  | -69.8% (active) | -60.3% (active) | -57.6% (active) | -43.6% (active) | -67.6% (active) | -15.7% (active) | -13.3% (active) | -61.5% (active) | -62.1% (active) | -71.4% (active) | -23.3% (active) | 58.2% | -38.7% (active)
COC(=O)[C@@]1(C)CC[C@]2(C)CC[C@]3(C)C4=CC(=O)c5c(cc(O)c(O)c5C)[C@]4(C)CC[C@@]3(C)[C@@H]2C1 | 71.6% | 71.7 | 61.7% | 50.6% | 68.9% | 53.3% |  | 38.4% | 18.3% | 51.2% | 27% | 60.4% | 119% | 47.4% | 58.3% | 50.8% | 47.9% | 79.5% | 57.1% | 26.9%
CC(=O)O[C@H](C[C@H](C(C)C)N(C)C(=O)[C@@H](NC(=O)[C@H]1CCCCN1C)C(C)C)c1cccc(C(=O)N[C@@H](Cc2ccccc2)C[C@H](C)C(=O)O)n1 | 30.4% | 37.3 | 22% | 39.4% | 69% | 35.3% |  | -38.1% (active) | 9.11% (active) | 6.32% (active) | 19.7% | 1.57% (active) | 32.5% | 41.9% | 23.3% | 24% | -50.3% (active) | 9.57% (active) | -13.2% (active) | 5.5% (active)
